# ± gives the standard deviation of the averaged measurements.
# Assays:
# Assay in all cases: promoter activity interaction Z-score (Lux/OD deviation from empty-vector control); higher = stronger promoter induction by the compound
# [1] = system: E. coli BW25113 acrABp lux reporter
# In short: (§1)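 Low-copy luxCDABE promoter reporters were carried by E. coli BW25113, either wild type or lacking one of three genes, grown in 40 µl LB Lennox in 384-well plates at 37°C. Each compound was run at four 1:2 dilutions in biological duplicates, with OD600 and luminescence read every 30 min for 12 h. Integration used 0–8 h for wild type and 1–9 h for deletion strains, and wells under 10% of the median growth value were removed. Luminescence normalised to growth was fitted against a control, and the Z-transformed residual is the score.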
# [2] = system: E. coli BW25113 micFp lux reporter
# In short: as §1
# [3] = system: E. coli BW25113 ompFp lux reporter
# In short: as §1
# [4] = system: E. coli BW25113 robp lux reporter
# In short: as §1
# [5] = system: E. coli BW25113 soxSp lux reporter
# In short: as §1
# [6] = system: E. coli BW25113 tolCp lux reporter
# In short: as §1
# [7] = 0.64 µg/ml, genetic background: wild type
# [8] = 0.64 µg/ml, genetic background: ΔmarA
# [9] = 0.64 µg/ml, genetic background: Δrob
# [10] = 0.64 µg/ml, genetic background: ΔsoxS
# [11] = 1.3 µg/ml, genetic background: wild type
# [12] = 1.3 µg/ml, genetic background: ΔmarA
# [13] = 1.3 µg/ml, genetic background: Δrob
# [14] = 1.3 µg/ml, genetic background: ΔsoxS
# [15] = 2.6 µg/ml, genetic background: wild type
# [16] = 2.6 µg/ml, genetic background: ΔmarA
# [17] = 2.6 µg/ml, genetic background: Δrob
# [18] = 2.6 µg/ml, genetic background: ΔsoxS
# [19] = 5.1 µg/ml, genetic background: wild type
# [20] = 5.1 µg/ml, genetic background: ΔmarA
# [21] = 5.1 µg/ml, genetic background: Δrob
# [22] = 5.1 µg/ml, genetic background: ΔsoxS
smiles,measurement,setting,value
C[n+]1ccc(-c2cc[n+](C)cc2)cc1 [Paraquat],promoter activity interaction Z-score,[1]; [7],0.0325 ± 0.07
same,promoter activity interaction Z-score,[1]; [8],0.871 ± 1.1
same,promoter activity interaction Z-score,[1]; [9],0.287 ± 0.14
same,promoter activity interaction Z-score,[1]; [10],-0.155 ± 0.38
same,promoter activity interaction Z-score,[1]; [11],-0.0426 ± 0.21
same,promoter activity interaction Z-score,[1]; [12],0.412 ± 0.8
same,promoter activity interaction Z-score,[1]; [13],0.484 ± 0.32
same,promoter activity interaction Z-score,[1]; [14],0.177 ± 0.18
same,promoter activity interaction Z-score,[1]; [15],0.406 ± 0.016
same,promoter activity interaction Z-score,[1]; [16],0.865 ± 0.77
same,promoter activity interaction Z-score,[1]; [17],0.362 ± 0.13
same,promoter activity interaction Z-score,[1]; [18],0.148 ± 0.023
same,promoter activity interaction Z-score,[1]; [19],0.966 ± 0.12
same,promoter activity interaction Z-score,[1]; [20],0.0695 ± 0.017
same,promoter activity interaction Z-score,[1]; [21],1.06 ± 0.54
same,promoter activity interaction Z-score,[1]; [22],0.747 ± 0.85
same,promoter activity interaction Z-score,[2]; [7],0.149 ± 0.24
same,promoter activity interaction Z-score,[2]; [8],1.489 ± 0.0083
same,promoter activity interaction Z-score,[2]; [9],1.28 ± 0.4
same,promoter activity interaction Z-score,[2]; [10],-0.129 ± 0.0025
same,promoter activity interaction Z-score,[2]; [11],0.566 ± 0.14
same,promoter activity interaction Z-score,[2]; [12],2.36 ± 0.1
same,promoter activity interaction Z-score,[2]; [13],2.69 ± 0.87
same,promoter activity interaction Z-score,[2]; [14],-0.0229 ± 0.11
same,promoter activity interaction Z-score,[2]; [15],1.23 ± 0.11
same,promoter activity interaction Z-score,[2]; [16],3.79 ± 0.15
same,promoter activity interaction Z-score,[2]; [17],4.57 ± 1.3
same,promoter activity interaction Z-score,[2]; [18],-0.156 ± 0.22
same,promoter activity interaction Z-score,[2]; [19],3.89 ± 0.099
same,promoter activity interaction Z-score,[2]; [20],5.91 ± 1.2
same,promoter activity interaction Z-score,[2]; [21],8.849 ± 0.017
same,promoter activity interaction Z-score,[2]; [22],-0.509 ± 0.16
same,promoter activity interaction Z-score,[3]; [7],0.528 ± 0.083
same,promoter activity interaction Z-score,[3]; [8],0.49 ± 0.27
same,promoter activity interaction Z-score,[3]; [9],0.489 ± 0.56
same,promoter activity interaction Z-score,[3]; [10],0.272 ± 0.36
same,promoter activity interaction Z-score,[3]; [11],0.484 ± 0.34
same,promoter activity interaction Z-score,[3]; [12],0.321 ± 0.0078
same,promoter activity interaction Z-score,[3]; [13],0.81 ± 0.54
same,promoter activity interaction Z-score,[3]; [14],0.308 ± 0.03
same,promoter activity interaction Z-score,[3]; [15],0.864 ± 0.28
same,promoter activity interaction Z-score,[3]; [16],0.472 ± 0.45
same,promoter activity interaction Z-score,[3]; [17],1.09 ± 0.6
same,promoter activity interaction Z-score,[3]; [18],0.514 ± 0.2
same,promoter activity interaction Z-score,[3]; [19],1.34 ± 0.52
same,promoter activity interaction Z-score,[3]; [20],0.867 ± 0.69
same,promoter activity interaction Z-score,[3]; [21],1.96 ± 1.2
same,promoter activity interaction Z-score,[3]; [22],-2.03
same,promoter activity interaction Z-score,[4]; [7],-0.182 ± 0.091
same,promoter activity interaction Z-score,[4]; [8],0.325 ± 0.15
same,promoter activity interaction Z-score,[4]; [9],0.533 ± 0.16
same,promoter activity interaction Z-score,[4]; [10],0.786 ± 0.081
same,promoter activity interaction Z-score,[4]; [11],0.394 ± 0.0088
same,promoter activity interaction Z-score,[4]; [12],-0.0344 ± 0.25
same,promoter activity interaction Z-score,[4]; [13],0.769 ± 0.054
same,promoter activity interaction Z-score,[4]; [14],1.6 ± 0.18
same,promoter activity interaction Z-score,[4]; [15],0.405 ± 0.13
same,promoter activity interaction Z-score,[4]; [16],-0.176 ± 0.36
same,promoter activity interaction Z-score,[4]; [17],-0.103 ± 0.18
same,promoter activity interaction Z-score,[4]; [18],0.939 ± 0.087
same,promoter activity interaction Z-score,[4]; [19],-1.49 ± 0.031
same,promoter activity interaction Z-score,[4]; [20],-1.22 ± 0.88
same,promoter activity interaction Z-score,[4]; [21],-1.65 ± 0.29
same,promoter activity interaction Z-score,[4]; [22],-2.13
same,promoter activity interaction Z-score,[5]; [7],2.83 ± 0.11
same,promoter activity interaction Z-score,[5]; [8],2.9 ± 0.097
same,promoter activity interaction Z-score,[5]; [9],3.15 ± 0.6
same,promoter activity interaction Z-score,[5]; [10],3.26 ± 0.44
same,promoter activity interaction Z-score,[5]; [11],4.46 ± 0.059
same,promoter activity interaction Z-score,[5]; [12],4.28 ± 0.14
same,promoter activity interaction Z-score,[5]; [13],5.3 ± 1.6
same,promoter activity interaction Z-score,[5]; [14],4.33 ± 0.021
same,promoter activity interaction Z-score,[5]; [15],6.809 ± 0.059
same,promoter activity interaction Z-score,[5]; [16],7.02 ± 1.1
same,promoter activity interaction Z-score,[5]; [17],7.7 ± 0.67
same,promoter activity interaction Z-score,[5]; [18],5.69 ± 0.3
same,promoter activity interaction Z-score,[5]; [19],13.3 ± 0.42
same,promoter activity interaction Z-score,[5]; [20],13.9 ± 0.57
same,promoter activity interaction Z-score,[5]; [21],13.2 ± 0.83
same,promoter activity interaction Z-score,[5]; [22],7.48 ± 0.55
same,promoter activity interaction Z-score,[6]; [7],0.284 ± 0.95
same,promoter activity interaction Z-score,[6]; [8],0.749 ± 0.29
same,promoter activity interaction Z-score,[6]; [9],0.775 ± 0.4
same,promoter activity interaction Z-score,[6]; [10],-0.838 ± 0.78
same,promoter activity interaction Z-score,[6]; [11],-0.11 ± 0.4
same,promoter activity interaction Z-score,[6]; [12],1.44 ± 1.1
same,promoter activity interaction Z-score,[6]; [13],0.62 ± 0.32
same,promoter activity interaction Z-score,[6]; [14],0.0157 ± 0.29
same,promoter activity interaction Z-score,[6]; [15],2.66 ± 0.41
same,promoter activity interaction Z-score,[6]; [16],3 ± 0.23
same,promoter activity interaction Z-score,[6]; [17],2.88 ± 0.087
same,promoter activity interaction Z-score,[6]; [18],-0.245 ± 1.2
same,promoter activity interaction Z-score,[6]; [19],3.73 ± 0.21
same,promoter activity interaction Z-score,[6]; [20],6.42 ± 0.38
same,promoter activity interaction Z-score,[6]; [21],3.99 ± 0.79
same,promoter activity interaction Z-score,[6]; [22],-0.515 ± 0.099

# Reference: the supplement of paper PMC12282887
